About 4,000 (4.3%) of roughly 94,000 compounds were called active. Where a call stands in place of a potency, no number is given. About 29% were inconclusive and are not listed. Calls follow the shape of the dose curve; as a rule, active = well fitted inhibition curve with a large enough effect; inconclusive = small, poorly fitted or top-dose-only effect; inactive = no such curve, though single readings can be large or run the other way. The full list was thinned out, with actives kept by preference.
Potency is read from the fitted curve at half-maximal effect.

This assay is described as follows: Cytotoxic Profiling in NIH 3T3 Cell Line of Diverse Libraries Using Quantitative High-Throughput Screening. Also: nearly all actives have a fitted effect of over 55% in size. The following applies: NIH 3T3 viability, CellTiter-Glo ATP luminescence, 48-72 h; series mostly up to 96.7 µM. The essentials:
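ATP-dependent luminescence (CellTiter-Glo) served as the viability signal for NIH 3T3 cells treated with compound for 48 or 72 hr at 37 °C.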
For orientation: Cellular ATP, detected with luciferase, serves as a proxy for viable cell number.
Consider `CC(C)CN1C(=O)COC[C@@H]1[C@H](O)c1ccc(NC(=O)Cc2ccccc2)cc1`, for which the Potency entry was “inactive”. For the compound `COc1cccc(NC(=O)c2ccc3c(c2)NC(C)(COc2ccccc2)CO3)c1` (stereo not given), the Potency is 39.8 µM (active).

Regarding `CC(C)c1nc(CCn2cc(-c3cncnc3)nn2)cs1`, the Potency entry is “inactive”. Under `Cc1ccccc1CNC[C@H]1O[C@@H]2C[C@@H](CC(=O)NC(C)C)O[C@@H]2[C@@H]1O` stands “inactive”; under `COCC(=O)N(C1CCOCC1)C1CCN(S(=O)(=O)c2ccccc2)CC1`, “inactive”. In the case of `COc1ccc(-c2cccc(C(=O)NCc3cccc(Cl)c3)c2)nn1` it was 35.5 µM (active); in that of `Cn1ncc2c(C(=O)N3CCC(c4ccccc4)CC3)cc(-c3ccc(F)cc3)nc21`, 39.8 µM (active).

In the case of `CC(=O)NC(C)c1nnc2n1CCN([S+](=O)([O-])c1ccccc1)C2` (stereo not given), the Potency result is “inactive”. For the compound `CNC(=O)[C@H]1C[C@H](Oc2cccnc2)CN1C(=O)c1ccccc1`, the Potency entry was “inactive”. Under `O=C(Nc1cccc(Cl)c1)[C@@H]1C[C@@H](c2ccc(F)cc2)N([S+](=O)([O-])c2cccnc2)C1` stands 35.5 µM (active); under `CCN1C(=O)COC[C@@H]1C(O)c1ccc(NC(=O)Cc2ccc(OC)cc2)cc1` (stereo not given in full), “inactive”; under `CCC(=O)N1Cc2ccccc2CC2(CCN(Cc3ccc(OC)cc3)C2)C1` (stereo not given), “inactive”. In the case of `COc1ccc2[nH]cc(CCNC(=O)CC3=C4CCCCC4N(C)C3=O)c2c1` (stereo not given) it was “inactive”. Under `Cc1ccc(S(=O)(=O)Nc2ccc(C)n(CC(=O)NCc3cccc(F)c3)c2=O)cc1` stands “inactive”. Turning to `Cc1ccc(-n2nc3n(c2=O)CCN(C(=O)Cc2ccccn2)C3)cc1`, the Potency result is “inactive”. Under `O=C(Cn1ccnc1)N1CCC(c2noc(-c3ccncc3)n2)C1` (stereo not given) stands “inactive”.

As to `CC1(C)[C@H](Cc2cc(CC3CCCCC3)on2)C[C@@H]1NC1CCOCC1`, the Potency is 31.6 µM (active). In the case of `Cc1ccccc1CN1CCC(N2CCCC(C(=O)NC3CC3)C2)CC1` (stereo not given) it was “inactive”; in that of `COc1ccc(CC(=O)NC[C@@H]2C=C(C)[C@H](Cc3nc4ccncc4[nH]3)C[C@H]2C(C)C)cc1`, “inactive”.

Turning to `CCCN(CC1CCOC1)C(=O)Nc1cc(F)ccc1F` (stereo not given), the Potency entry is “inactive”. Under `COCC(=O)N[C@H]1CO[C@H]2[C@@H]1OC[C@@H]2Nc1nccc(C(C)(C)C)n1` stands “inactive”; under `Cc1cc(=O)n(CC(=O)NCCc2ccc(Cl)cc2)c(N2CCc3ccccc3C2)n1`, 25.1 µM (active). In the case of `COC(=O)[C@@H]1C[C@H](NC(=O)c2c(Cl)cccc2Cl)CN1C` it was “inactive”; in that of `COc1cc(F)ccc1-c1ccc(COc2ccc3c(cnn3CCC(=O)O)c2)cc1`, “inactive”; in that of `Cc1nc2c(c(-c3ccc(Cl)cc3)n1)CCN([S+](=O)([O-])c1c(C)noc1C)CC2`, “inactive”.

In the case of `CN(CC1CCOCC1)C(=O)Cc1ccsc1`, the Potency entry was “inactive”. In the case of `O=C(CCc1conc1-c1ccccc1F)NCc1cccc(Cl)c1` it was “inactive”; in that of `COc1ccc2nc3n(c2c1)[C@@H](CNC1CCCCC1)COC3`, 39.8 µM (active). `O=C(NCc1nc(-c2ncccn2)no1)[C@H]1CNC[C@@H](C(=O)N2CCCC2)C1`: the Potency entry is “inactive”. Take `O=C(C1CCC1)N1CCC(Oc2cccnc2)C1` (stereo not given): the Potency entry was “inactive”. In the case of `Cc1ccc(CN2CCNC(=O)C2CC(=O)NC2(CO)CCCC2)cc1` (stereo not given) it was “inactive”. In the case of `NCC(=O)N1Cc2ccccc2CC2(CCCCN2CC2CCOCC2)C1` (stereo not given) it was “inactive”. Under `Cc1noc(CC2CCOC3(CCN(C(=O)c4ccc(C#N)cc4)CC3)C2)n1` (stereo not given) stands “inactive”; under `CCn1ccc(C(=O)NCC2CCCCC(=O)N2)n1` (stereo not given), “inactive”; under `Cc1ccc2nc3n(c2c1)[C@@H](CNC(=O)c1ccc(C#N)cc1)COC3`, 89.1 µM (active).

Regarding `COc1ccccc1C(=O)N1CCCN(c2ccc3nnc(C)n3n2)CC1`, the Potency entry is “inactive”.

Consider `COCCN1CCN(C(=O)[C@@H]2Cc3cn(C)c4cccc(c34)[C@H](CC(C)C)N2)CC1`, for which the Potency entry was “inactive”. `O=C(CCNc1cnc2cnccn12)NC1CCN(Cc2ccccc2)CC1`: the Potency result was “inactive”. As to `COc1ccc(CC(=O)Nc2cc(-c3cccnc3)nn2-c2ccccc2)cc1`, the Potency entry is “inactive”. Under `O=C1CC(c2ccccc2)N(C(=O)CNC(=O)C2CCC2)CCCCCN1` (stereo not given) stands “inactive”; under `O=c1cc(N2CCOCC2)oc2c(NCc3ccncc3)nccc12`, 44.7 µM (active); under `O=C(c1ccoc1)N1CC(Oc2ccc(-c3nc(-c4ccccc4)no3)cc2)C1`, “inactive”. Under `COc1ccc(NC(=O)[C@@H]2C[C@@H](c3ccc(F)cc3)N(CCOc3ccccc3)C2)cn1` stands 44.7 µM (active); under `CS(=O)(=O)c1cnc(NCCN2CCOCC2)nc1C1CCCNC1` (stereo not given), “inactive”; under `COC(=O)[C@@H]1C[C@@H](NC(=O)c2ccc(-c3nnn(C)n3)cc2)CN1C`, “inactive”. As for `CC(=O)NC1(C)CCN(Cc2cccc(-c3ccc(C(=O)c4ccccc4)cc3)c2)C1` (stereo not given), the Potency was 35.5 µM (active). Under `O=C(CSc1ccncc1)N1CCCC(O)(CN2CCCC2)C1` (stereo not given) stands “inactive”. `COc1ccc2nc(C[C@@H]3C[C@@H](C(C)C)[C@H](CNC(=O)CC(C)(C)CC(=O)O)C=C3C)[nH]c2c1`: the Potency result was “inactive”.

Regarding `Cn1ncc2c(C(=O)NCC(F)(F)F)cc(-c3ccccc3F)nc21`, the Potency entry was “inactive”. Under `COCCCNC(=O)N1CCC(Cc2noc(-c3ccncc3)n2)C1` (stereo not given) stands “inactive”; under `CC(C)Cc1cc(CNc2nc(C(C)(C)C)nc3c2cnn3C)no1`, 44.7 µM (active). Under `CC1=C[C@@H](CNC(=O)CC2(CC(=O)O)CCCC2)[C@H](C(C)C)C[C@H]1Cc1nc2c(C)cccc2[nH]1` stands “inactive”; under `CCNC(=O)c1ccccc1-c1ccc(O)cc1`, “inactive”. As to `O=C(c1ccccc1F)N1CCC(c2nc(C3CCOCC3)no2)CC1`, the Potency entry is “inactive”. For the compound `Cc1ccc2c(c1)nc1n2[C@@H](CNC(=O)c2ccccc2)COC1`, the Potency entry was “inactive”. On to `Cc1nc(CCNC(=O)C2CCCN(c3nc(-c4ccccc4)nc4c3CCC4)C2)n[nH]1` (stereo not given), for which the Potency result was “inactive”. In the case of `CCc1ccc(C(=O)NC2CCN(c3cnn(CC)c(=O)c3)CC2)cc1` it was “inactive”. Under `CCC1CN(Cc2cn(-c3ccccc3)nc2-c2ccc(OC)cc2F)CCO1` (stereo not given) stands “inactive”; under `COc1ccccc1-c1cnc(NC(=O)c2ccc(Cl)cc2)c2c1CCO2`, 79.4 µM (active).

Turning to `O=c1[nH]c(N2CCOCC2)nc2c1CCN(Cc1cccc(F)c1)CC2`, the Potency entry was “inactive”. As for `CC(C)CN1CCOC[C@H](Oc2ccc(S(C)(=O)=O)cc2)C1`, the Potency result was “inactive”. In the case of `COc1ccc(-c2ccc3c(c2)C(=O)N2CCN(C(=O)CC(C)(C)C)C[C@@H]2C(=O)N3)c(OC)c1` it was “inactive”. Under `O=C(Nc1ccccc1)C1CN(S(=O)(=O)c2cccnc2)CC12CCCCC2` (stereo not given) stands “inactive”; under `O=C(Cc1ccccc1)NC1CCCc2c1[nH]c1c(Cl)cccc21` (stereo not given), 35.5 µM (active). In the case of `Cc1cccc(-c2cc(C3CCN(S(=O)(=O)c4ccc(C#N)cc4)CC3)[nH]n2)c1` it was 14.1 µM (active); in that of `CNC(=O)c1cn2c(n1)CN(C(C)=O)CC2`, “inactive”.

Turning to `CN1CCN([C@H]2CCN(C(=O)Cc3cccc(O)c3)C[C@H]2CCCO)CC1`, the Potency result was “inactive”. Under `COc1ccc(C(=O)N2CCN(C(=O)Nc3cccc(OC)c3)C[C@@H]2C(=O)N[C@H]2CCCNC2=O)cc1` stands “inactive”; under `CCc1cccc(NC(=O)CN2C(=O)NC(c3ccc(Cl)cc3)C3=C2COC3=O)c1` (stereo not given), 25.1 µM (active). In the case of `O=C(CCn1cncn1)N1CCc2[nH]nc(-c3cccc4ccccc34)c2C1` it was “inactive”; in that of `CC(=O)N[C@@H]1CN(Cc2cn[nH]c2-c2ccc(F)cc2)C[C@H]1CO`, “inactive”; in that of `CC1=C[C@@H](CN(CC2CC2)CC2CC2)[C@H](C(C)C)C[C@H]1Cc1nc2c(C)cccc2[nH]1`, 79.4 µM (active). With `C1CCC(COCCc2noc(C3CNC3)n2)C1`, the Potency is 7.94 µM (active). In the case of `CCn1nccc1C(=O)N1CCCCCC1c1nc(C2CC2)no1` (stereo not given) it was “inactive”; in that of `O=C1CC(c2ccccc2)N(C(=O)CNC(=O)NCc2ccc(F)cc2)CCCCCN1` (stereo not given), “inactive”. In the case of `CC(C)Cc1ccc(CN2CCC3(CC2)Cc2ccccc2CNC3=O)cc1` it was 25.1 µM (active). In the case of `CSCCNC(=O)c1cc(-c2ccc(Cl)nc2)nc2c1cnn2C` it was “inactive”; in that of `CCc1cc(C(=O)N2CCC(Oc3ccccc3)(C(=O)O)CC2)cs1`, “inactive”. In the case of `COc1ccc(-c2cccc(C(=O)N3CCN(C(=O)Cc4cccc(Cl)c4)CC3)c2)nn1`, the Potency result was “inactive”. In the case of `Cc1cc(C(=O)N2CCCC(Cc3noc(-c4cccnc4)n3)C2)nn1C` (stereo not given) it was “inactive”; in that of `CC(C)NC(=O)C(C)[C@@H]1CC[C@@]2(C)CC[C@H](N[S+](C)(=O)[O-])[C@@H](C)[C@@H]2[C@H]1O` (stereo not given in full), “inactive”.

Turning to `CC(C)CNC(=O)N1CCCC(c2nc(C(C)C)no2)CCNC(=O)CC1` (stereo not given), the Potency result is “inactive”.

Regarding `Cc1ccc2[nH]c(=O)c(CCC(=O)NCc3ccncc3)cc2c1`, the Potency entry is “inactive”. Under `Cc1nn(-c2ccc(C(C)C)cc2)c(C)c1[C@@H]1C=C[C@@H](NC(=S)NCC(C)C)C1` stands 22.4 µM (active); under `O=C(NC1CCCCC1)N1CCCC(Cn2c(C3CC3)nc3cccnc32)C1` (stereo not given), “inactive”; under `CC(=O)NC1(C)CCN(Cc2cnc(-c3ccc4c(ccn4C)c3)s2)CC1`, “inactive”.

As to `COc1ccc2cc(-c3[nH]ncc3CN3CCN(c4cccc(C)n4)CC3)ccc2c1`, the Potency is 28.2 µM (active).

`CN(C)C[C@@H]1CN(C)C[C@H]1NC(=O)c1cnn(C)c1`: the Potency entry was “inactive”. In the case of `O=C(c1cccc(F)c1)N1CCCC(CN2CCOCC2)CC1` (stereo not given) it was “inactive”; in that of `CC(C)CN1C(=O)c2cccn2CC1C(=O)NCC1CCN(Cc2cccc(F)c2)CC1` (stereo not given), “inactive”; in that of `CN1CCCCCCN(C(=O)C2CCC2)[C@H]2CCC[C@H]2C1=O`, “inactive”. Take `Cc1cc(C(=O)N2CC[C@@H]3CN(Cc4ccccc4)[C@@H]3C2)nn1C`: the Potency result was “inactive”.

For the compound `CN1C[C@@H](NC(=O)c2ccccc2)C[C@H]1c1nc(-c2ccccc2)no1`, the Potency result is “inactive”. In the case of `Cc1ccc(-c2cccc(CN3CCCC(NC(=O)c4ccc(C(F)(F)F)cc4)C3)c2)cc1Cl` (stereo not given) it was “inactive”. In the case of `Cc1ccc(CN2C[C@@H](CO)[C@H](c3nc(C)no3)C2)nc1` it was “inactive”.

Values taken from PubChem BioAssay AID1345082 (National Center for Advancing Translational Sciences (NCATS), 2018).
